High-throughput results: PubChem BioAssay, Broad Institute
CD40 NFkB inh – inhibitors of CD40-induced NF-kB signaling, primary screen, BL2 cells, luciferase reporter, single point | CD40L-induced, 4 h | inhibition, % at 10 µM | 0.94% of 83,000 active | AID 1053188, 2014;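 active means mean inhibition of at least 50% with a set share of replicates also reaching that level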;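 further: 0% = neutral control wells and 100% = IKK inhibitor VII at 50 µM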
Starred values were filed as active, the others as inactive; [ ] = dose if it differs, or a comment. The sample as a whole holds a higher share of hits than the screen did.

SMILES	CD40 NFkB inh
CC(C)NC(=O)N1Cc2cc(C(=O)NC3Cc4ccccc4C3)nc(-c3cccc(-c4cccnc4)c3)c2[C@@H]1CCO	57*[25 µM]
Cc1ccc2nc(N(CCN3CCOCC3)C(=O)CCS(=O)(=O)c3ccccc3)sc2c1	-33
CC(C)NC(=O)Nc1ccc2c(c1)C(=O)N([C@@H](C)CO)C[C@H](C)[C@@H](CN(C)C(=O)C1CCCCC1)OCCCC[C@H](C)O2	-17[25 µM]
O=C(C[C@@H]1C[C@H]2c3cc(NC(=O)C4CCC4)ccc3O[C@H]2[C@H](CO)O1)NCc1ccccn1	-1[25 µM]
Cc1ccc(-c2cc(C(=O)N3CCCC(C(F)(F)F)C3)c3ccccc3n2)o1 (stereo unspecified)	105*
O=C(Cc1ccccc1)N1CC[C@H]2[C@H](CO)Nc3ccc(-c4cccc(F)c4)cc3[C@H]21	4[25 µM]
Cn1nc(-c2ccccn2)nc2c(=O)n(C)c(=O)nc1-2	101*
COc1ccc2c3c([nH]c2c1)[C@H](CO)N(C(=O)Nc1cccc(F)c1)CC31CCN(S(=O)(=O)c2cccc(C)c2)CC1	80*[25 µM]
O=C1CC(c2ccc3c(c2)OCO3)Sc2nc3ccccc3n21 (stereo unspecified)	60*
C[C@@H]1CCCCO[C@H](CN(C)Cc2ccc3c(c2)OCO3)[C@H](C)CN([C@H](C)CO)C(=O)c2cc(NS(=O)(=O)c3cn(C)cn3)ccc2O1	0[25 µM]
CCOC(=O)N1CCN(S(=O)(=O)c2ccc3c(c2)CCN3C(=O)C2CCC2)CC1	3
Cc1ccc(S(=O)(=O)N(C)C[C@@H]2OCCCC[C@@H](C)Oc3ccc(NS(=O)(=O)c4ccccc4)cc3C(=O)N([C@@H](C)CO)C[C@@H]2C)cc1	2
CCCCCC(=O)Nc1cccc2ccccc12	-13
N#C[C@@H]1[C@@H](c2ccc(-c3cncnc3)cc2)[C@H](CO)N1C(=O)C1CCC1	-11[25 µM]
Cc1c(C#N)c(N)nc(Cl)c1C#N	3
O=C(c1cc2ccccc2s1)N1CCOCC1	-7
COC1=CC(=O)c2c(ccc3ncnc(N)c23)C1=O	103*
COc1ccc(C[C@H]2CCn3cc(nn3)COCCCNC2=O)cc1	-8[25 µM]
Cc1cc(SCC(=O)NC2(C#N)CCCCC2)nc2c(C)cccc12	-2
C[C@@H]1CCCCO[C@@H](CN(C)CC2CCCCC2)[C@H](C)CN([C@H](C)CO)C(=O)c2cc(NC(=O)Nc3ccc(C(F)(F)F)cc3)ccc2O1	-8
COc1ccc(C(=O)Nc2nnc(S(=O)(=O)Cc3ccccc3)s2)cc1	6
CCOC(=O)c1c(NC(=O)CN2CCCCC2)sc(CN(C)C)c1-c1ccccc1	23
COC(=O)Nc1ccc(NC(C)=O)cc1	3
CO[C@@H]1CN(C)C(=O)c2cc(NC(=O)NC3CCCCC3)ccc2OC[C@@H](C)N(C)C[C@H]1C	-6
O=C(O)c1ccc2c3c(cccc13)C(=O)N(c1cccc3ccccc13)C2=O	1
SMILES	CD40 NFkB inh
N#C[C@@H]1[C@@H](c2ccc(C#Cc3cccnc3)cc2)[C@@H](CO)N1C(=O)C1CCCC1	-5
CCS(=O)(=O)N(C)[C@H]1c2cc(C#N)ccc2OC(C)(C)[C@@H]1O	2[25 µM]
O=C(Nc1nc2c(s1)CCCC2)Oc1ccccc1	-32
N#C[C@H]1[C@H](c2ccccc2C2=CCCCC2)[C@@H](CO)N1S(=O)(=O)c1ccccc1	60*[25 µM]
CN(C)CC(=O)N1CC2(C1)[C@@H](c1ccccc1)[C@@H](CO)N2C(=O)C1CC1	1[25 µM]
Cc1ccc(-c2nn3c(C)nnc3c3ccccc23)cc1S(=O)(=O)NCc1ccccc1	44*
C[C@H](CO)N1C[C@H](C)[C@@H](CN(C)C(=O)Nc2cccc(C(F)(F)F)c2)OCc2ccccc2-c2c(n(C)c3ccccc23)C1=O	46[25 µM]
C/C=C/c1ccc([C@H]2[C@@H](CO)N(C(C)=O)C23CN(C(=O)NC2CCCCC2)C3)cc1	0[25 µM]
COc1ccc(C(=O)C=Cc2ccc(OCc3ccccc3)c(OC)c2)cc1OC	-16
O=S(=O)(c1cccc2cccnc12)N1CCN(c2ccccc2)CC1	6
COc1ccc2c3c(n(C)c2c1)[C@@H](CO)N(C(=O)CN(C)C)CC31CN(Cc2nccs2)C1	3[25 µM]
COc1ccc2c3c(n(C)c2c1)[C@@H](CO)N(CC1CC1)CC31CCN(C(=O)NC2CCCC2)CC1	-7[25 µM]
C=C1CC(COc2cc(=O)oc3ccccc23)(c2ccccc2)OC1=O (stereo unspecified)	31
Cc1cccc(S(=O)(=O)N(C)C[C@@H]2OCc3ccccc3-c3c(n(C)c4ccccc34)C(=O)N([C@H](C)CO)C[C@@H]2C)c1	15
COC(=O)C1CC(=O)N(Cc2ccccc2)C1 (stereo unspecified)	3
CCOC(=O)c1nc(C)[nH]c1C(=O)OCC	-2
O=C(C[C@@H]1C[C@@H]2c3cc(NC(=O)NC4CCCCC4)ccc3O[C@@H]2[C@H](CO)O1)NC1CCCCC1	4
O=C(Nc1ccc(F)cc1)c1nn(-c2ccccc2)c(=O)cc1Cl	85*
COc1ccccc1-c1ccc([C@@H]2[C@@H](C#N)N(C(=O)c3cccnc3)[C@@H]2CO)cc1	23[25 µM]
Cc1ccc(P(=O)(CSC(=N)N)c2ccc(C)cc2)cc1	61*
O=C(C1CCCCC1)N1CC2(C1)[C@H](c1ccccc1)[C@H](CO)N2CCC(F)(F)F	-4[25 µM]
CN(C)Cc1csc(NC(=O)Nc2cccc(Cl)c2)n1	-13
Cc1nnc(NC(=O)c2cc3ccccc3o2)s1	-72
